Screening data (PubChem BioAssay)
PAX8 inh HTS: inhibitors of PAX8-driven TPO luciferase reporter, primary screen, RMG-I cells, single concentration | SteadyGlo, 24 h | inhibition, % at 12.6 µM | actives 1.2% (n = 360,000) | AID 652154, 2013;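 active means mean replicate inhibition at least 60% with every replicate also reaching 60%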;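 further: luciferase light reporting Pax8 driven TPO promoter activity; plate controls were median of neutral control wells for no effect and mitoxantrone controls for full effect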
HIV Env fusion: inhibitors of HIV-1 Env-driven cell-cell fusion, primary screen, HeLa-JRFL effector, CEM21 target cells, luciferase. inhibition, % at 12.3 µM. actives 1.1% (n = 360,000);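 active means mean replicate inhibition score of at least 50 and every replicate individually at or above 50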;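 further: 0% = plate neutral controls and 100% = maraviroc near 300 nM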
Shn3 3UTR inh: reduction of Shn3 3'UTR firefly luciferase signal, primary screen, Schnurri-3 inhibitor project, cell-based, Clone20 osteoblasts, set 2. Clone20 osteoblast Shn3 3'UTR firefly luciferase, 24 h. inhibition, % at 12.5 µM. actives 0.52% (n = 360,000). AID 588674, 2011;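 active means mean inhibition of at least 75% with every replicate also reaching 75%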;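 further: 0% = median of neutral control wells and 100% = pilot-screen positive control compound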
N-glyco inh: increase of ERlucT glycosylation luciferase signal, primary screen, N-linked glycosylation inhibitor project, D54 ERlucT cells, luminescence, set 2. D54 ERlucT glycosylation luciferase reporter, 24 h; percent of 100 nM tunicamycin response. reporter increase, % at 12.5 µM. actives 0.23% (n = 360,000). AID 588692, 2011;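 active means mean luciferase reporter signal, scaled so untreated is 0 and the glycosylation-blocking control 100, at or above a set limit in every replicate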;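 further: luciferase carries N-glycosylation sites so blocking glycosylation raises the light; 0% = median of neutral control wells and 100% = median of 100 nM tunicamycin wells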
LMP1 NFkB inh: EBV LMP1-driven NF-kappaB luciferase reporter inhibitors, primary screen, cell-based, luminescence, single point. actives 0.69% (n = 350,000). inhibition, % at 12.5 µM. LMP1-induced NF-kappaB luciferase reporter cells; in the data active means inhibition above about 41%;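 further: 0% = neutral control wells and 100% = reference inhibitor control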
NSD2 inh: NSD2 histone methyltransferase inhibitors, primary screen, biochemical, AlphaScreen, single concentration, set 2. NSD2 peptide methylation, 120 min. inhibition, % at 12.5 µM. actives 0.54% (n = 310,000). AID 743445, 2014; in the data active means inhibition above about 50%
Active calls of the source: *; [ ] = dose if it differs, or a comment. The list is not random: actives were taken first. Their share in the collection is about 2.8%.

For CCCOc1ccccc1C1CC(=O)Nc2cc3c(cc21)OCCO3 (stereo not drawn) the results were Shn3 3UTR inh 87*, N-glyco inh 10, LMP1 NFkB inh 4 and NSD2 inh 5.
`CC(C)CNC(=O)c1ccccc1SCC(=O)NC12CC3CC(CC(C3)C1)C2` gave PAX8 inh HTS 5, HIV Env fusion 64*, Shn3 3UTR inh -14, N-glyco inh -3, LMP1 NFkB inh 3 and NSD2 inh 0.
For Oc1cccc(C(Nc2nccs2)c2ccc3cccnc3c2O)c1 (stereo not drawn) the results were PAX8 inh HTS 75*, HIV Env fusion 36, Shn3 3UTR inh 91*, N-glyco inh -10, LMP1 NFkB inh 51* and NSD2 inh 1.
`C[C@H]1CN([C@@H](C)CO)S(=O)(=O)c2ccc(-c3cccc(F)c3)cc2O[C@H]1CN(C)S(=O)(=O)c1ccccc1` gave HIV Env fusion 90*[16.7 µM].
For C=C1C(=O)[C@]23C[C@H]1CCC2[C@]1(C)CCC[C@@](C)(C(=O)O)C1C[C@@H]3O (stereo partly drawn) the results were PAX8 inh HTS 117*, HIV Env fusion 9, Shn3 3UTR inh 89* and N-glyco inh -13.
`COc1ccc(-c2nnc(SCC(=O)c3ccc[nH]3)o2)cc1` gave HIV Env fusion -87, Shn3 3UTR inh -56, N-glyco inh -12, LMP1 NFkB inh -11 and NSD2 inh -1.
For Cc1ccc(S(=O)(=O)CCC(=O)c2ccc(O)cc2O)cc1 the results were PAX8 inh HTS 97*, HIV Env fusion -61, Shn3 3UTR inh -12, N-glyco inh 0, LMP1 NFkB inh 10 and NSD2 inh -4.
Screening COc1ccc(S(=O)(=O)N2CCOCC2)cc1NC(=O)c1ccc(Cl)cc1 returned PAX8 inh HTS -4, HIV Env fusion 2, Shn3 3UTR inh 2, N-glyco inh 3, LMP1 NFkB inh 3 and NSD2 inh -1.
CCNC(=O)[C@H]1[C@H](CO)[C@H]2Cn3c(ccc(-c4ccc(F)cc4)c3=O)[C@@H]1N2C was read as PAX8 inh HTS -12.
Screening C[C@H](CO)N1C[C@H](C)[C@@H](CN(C)Cc2ccc(Cl)c(Cl)c2)OCCCC[C@H](C)Oc2ccc(NS(=O)(=O)c3cccs3)cc2C1=O returned PAX8 inh HTS 71* and HIV Env fusion 15[16.7 µM].
Screening COc1ccc(C#Cc2ccc3c(c2)[C@]2(C(=O)N3)[C@H](c3ccc(OCCO)cc3)N3[C@H](c4ccccc4)[C@H](c4ccccc4)OC(=O)[C@H]3[C@@H]2C(=O)N2CCCCCCC2)cc1 returned PAX8 inh HTS -10 and HIV Env fusion 15[16.7 µM].
CCCN1C[C@@H](C)[C@@H](OC)CN(C)C(=O)c2cc(NC(=O)c3ccccc3F)ccc2OC[C@@H]1C was read as PAX8 inh HTS 1 and HIV Env fusion 11[16.7 µM].
`Cc1ccc(-c2csc3ncnc(SCC(=O)O)c23)cc1` gave PAX8 inh HTS -2, HIV Env fusion -2, Shn3 3UTR inh -4, N-glyco inh 2, LMP1 NFkB inh 1 and NSD2 inh 3.
Screening C[C@H](CO)N1C[C@H](C)[C@H](CN(C)S(=O)(=O)c2ccc(F)cc2)Oc2c(NC(=O)NC3CCCCC3)cccc2C1=O returned PAX8 inh HTS 62*.
`COc1ccc(-c2ccc3c(c2)[C@H]2[C@H](CCN2C(=O)NC2CCCCC2)[C@H](CO)N3C)cc1` gave PAX8 inh HTS 14.
`C[C@@H]1CN([C@H](C)CO)C(=O)c2cccc(NS(=O)(=O)c3cccs3)c2O[C@H]1CN(C)S(=O)(=O)c1ccc(Cl)cc1` gave PAX8 inh HTS 3 and HIV Env fusion 13[16.7 µM].
For COc1ccc(CN(C)C[C@H]2OCCCC[C@@H](C)Oc3ccc(NC(=O)Nc4ccc(C(F)(F)F)cc4)cc3C(=O)N([C@H](C)CO)C[C@H]2C)cc1 the results were PAX8 inh HTS 41 and HIV Env fusion 6[16.7 µM].
C[C@@H]1CN([C@H](C)CO)S(=O)(=O)c2ccc(C#Cc3ccccc3F)cc2O[C@H]1CN(C)C(=O)Cc1ccccc1 was read as PAX8 inh HTS inconclusive and HIV Env fusion 15[16.7 µM].
`C=C1C(=O)[C@@]23[C@H](O)C[C@@H]4C(C)(C)CC[C@H](O)[C@]4(C)[C@@H]2C[C@H](O)[C@@H]1[C@H]3O` gave PAX8 inh HTS 97*, HIV Env fusion 31, Shn3 3UTR inh 97*, N-glyco inh -7 and LMP1 NFkB inh -13.
Screening NNC(=O)c1ccc(OCC2CC(c3ccc(Cl)cc3)=NO2)cc1 (stereo not drawn) returned PAX8 inh HTS -9, HIV Env fusion -21, Shn3 3UTR inh -5, N-glyco inh 52*, LMP1 NFkB inh -13 and NSD2 inh -4.
Screening COc1ccc(CC(N)c2csc(NC(=O)Nc3ccccc3Cc3ccccc3)n2)cc1 (stereo not drawn) returned PAX8 inh HTS 24, HIV Env fusion 98*, Shn3 3UTR inh 48, N-glyco inh -8 and NSD2 inh 0.
`C[C@H]1CCCCO[C@@H](CN(C)C(=O)Nc2ccc(F)cc2)[C@@H](C)CN([C@@H](C)CO)C(=O)c2cc(NS(=O)(=O)c3cn(C)cn3)ccc2O1` gave PAX8 inh HTS -1 and HIV Env fusion 22[16.7 µM].
Screening COc1ccc(OC)c(/C=C/C(=O)OCC(=O)N2C(C)CCCC2C)c1 (stereo not drawn) returned PAX8 inh HTS -9, HIV Env fusion 92*, Shn3 3UTR inh -17, N-glyco inh -2, LMP1 NFkB inh -4 and NSD2 inh -8.
`Cc1cc(=O)[nH]c(N/N=C/c2ccc(C)o2)n1` gave PAX8 inh HTS 41, Shn3 3UTR inh -1, N-glyco inh 5, LMP1 NFkB inh 48* and NSD2 inh -13.
`O=C(NCC[C@@H]1CC[C@@H](NS(=O)(=O)c2cccc(F)c2)[C@H](CO)O1)C1CCC1` gave PAX8 inh HTS -5 and HIV Env fusion 4[16.7 µM].
Screening COc1ccc(C2NC(=S)NC3=C2CCCC3=C2SCCS2)cc1 (stereo not drawn) returned PAX8 inh HTS 102*, HIV Env fusion inactive, Shn3 3UTR inh -267, N-glyco inh 593*, LMP1 NFkB inh -23 and NSD2 inh -2.
`C=C1C(=O)[C@]23C[C@H]1CC[C@H]2[C@]1(C)[C@@H](OC(C)=O)CC[C@@](C)(C(=O)O)[C@H]1C[C@@H]3OC(C)=O` gave PAX8 inh HTS 86*, HIV Env fusion -20, Shn3 3UTR inh 33 and N-glyco inh -5.
Screening O=C(CCCN1C(=O)/C(=C/c2cccc(Br)c2)SC1=S)Nc1ccccn1 returned PAX8 inh HTS 110*, HIV Env fusion -28, Shn3 3UTR inh 4, N-glyco inh -8, LMP1 NFkB inh 23 and NSD2 inh 31.
`C[C@H]1CN([C@@H](C)CO)C(=O)c2cccc(NS(=O)(=O)c3ccccc3)c2O[C@H]1CN(C)S(=O)(=O)c1ccc(F)cc1` gave PAX8 inh HTS -1 and HIV Env fusion -8[16.7 µM].
`CC(=O)C1=C(C)N(Cc2ccc(Cl)cc2)C(=S)NC1c1ccc(Cl)cc1` (stereo not drawn) gave PAX8 inh HTS -6, HIV Env fusion 60* and NSD2 inh 0.
O=C(NCC[C@H]1CC[C@@H](NC(=O)C2CCCCC2)[C@H](CO)O1)Nc1ccc(Cl)cc1 was read as PAX8 inh HTS 3 and HIV Env fusion -14[16.7 µM].
